Bioassay records as filed in PubChem.
TGFb SMAD3 inh: qHTS for Inhibitors of TGF-b | HepG2 CAGA-GFP TGF-b/SMAD3 reporter, GFP fluorescence, 18 h; TGF-beta stimulated, 500 pg/mL final | Potency, µM (highest dose often 46.1 µM), for the others: at the highest dose activity, negative = inhibition, actives largely listed as inhibitors | 410,000 compounds, 1.2% hits | AID 588855, 2011; note: % is set by controls: 0 for no effect and ±100 for the full control effect; nearly all actives have a fitted effect of over 65% in size
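Inhibition was scored as loss of TGF-beta-induced (500 pg/mL final, 18 hours, 37 degrees C) GFP in HEPG2 cells carrying a CAGA-GFP reporter, in DMEM with 1% FBS. Well GFP was summed per cell; Activity was normalised to unstimulated and stimulated DMSO wells, then concentration-response fitting.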
ATXN2 expr inh: Primary qHTS for Inhibitors of ATXN expression; HEK-293 ATXN2-luciferase reporter, luminescence, 24 h; Potency, µM (series often up to 57 µM), without a hit: at the top dose activity change, negative = inhibition, hits mostly inhibitors; 360,000 compounds, 0.72% hits; note: % is set by controls: 0 for no effect and ±100 for the full control effect; nearly all actives have a fitted effect of over 55% in size
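qHTS (up to 57 uM final) was run with 24 h compound exposure of reporter cells at 37 °C. Each well was multiplexed: SteadyGlo luminescence measured ATXN2-luciferase expression after a fluorogenic Gly-Phe-AFC viability readout (25 uM final).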
HepG2 viability: qHTS for Inhibitors of TGF-b: Cytotox Counterscreen | HepG2 CAGA-GFP viability, ATP luminescence, 18 h | Potency, µM (doses to about 46.1 µM), for inactives: at the top dose activity change, negative = cytotoxicity, hits mostly cytotoxic | 410,000 compounds, 0.76% hits
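CellTiter-Glo luminescence gave cytotoxicity after 18 hours at 37 degrees C. The cells were HepG2 CAGA-GFP in 1% FBS DMEM, stimulated with 500 pg/mL TGF-beta after compound addition. %Activity was normalised to no-cell wells (complete cell-killing) and DMSO (no toxicity), and curves were fitted and classified.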
A549 viability: Nrf2 qHTS screen for inhibitors: counterscreen for cytotoxicity; A549 ARE-Fluc cells, CellTiter-Fluor viability, 18-24 h; Potency, µM (top dose mostly 46 µM), without a hit: at the top dose activity change, negative = cytotoxicity, most hits filed as inhibitors; 390,000 compounds, 0.16% hits; note: % is set by controls: 0 for no effect and ±100 for the full control effect
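Cytotoxicity counterscreen: CellTiter-Fluor fluorescence was measured in A549 ARE_Fluc cells after 18-24 h of compound exposure in a concentration series. The subsequent BugLite luminescent read reports ARE-luciferase activity.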
ATXN viability: Viability Counterscreen for Primary qHTS for Inhibitors of ATXN expression; Potency, µM (series often up to 56.7 µM), hits mostly cytotoxic; S2 cells (HEK-293 line with an ATXN2-luciferase reporter) viability, CellTiter-Fluor protease fluorescence, 24 h; AID 651635, 2014; 400,000 compounds, 0.49% hits; note: nearly all actives have a fitted effect of over 40% in size
Nrf2 inh: Nrf2 qHTS screen for inhibitors | Potency, µM (top dose mostly 46 µM), for the others: top-dose activity change, negative = inhibition, hits mostly inhibitors | AID 504444, 2011 | 360,000 compounds, 2.1% hits | A549 ARE-Fluc reporter, luciferase luminescence, 18-24 h; note: % is set by controls: 0 for no effect and ±100 for the full control effect; nearly all actives have a fitted effect of over 60% in size
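Quantitative HTS in A549 cells stably bearing an antioxidant response element-firefly luciferase construct. Inhibition of Nrf2-driven transcription was scored by luminescence after 18-24 h of compound exposure at 37 °C.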
An asterisk follows results filed as active; i = inactive; ? = inconclusive; / = no result shown; ! = not active in a repeat. Most compounds without a hit are left out; they make up all but 3.8% or so of the library. Calls come from the whole dose curve; as a rule, active = well fitted curve in the direction sought with a large enough effect; inconclusive = small, poorly fitted or top-dose-only effect, or another doubt; inactive = no such curve, though single readings can be large; an effect the other way counts as inactive or inconclusive. Potency is the fitted concentration of half-maximal effect.

SMILES | TGFb SMAD3 inh | ATXN2 expr inh | HepG2 viability | A549 viability | ATXN viability | Nrf2 inh
O=C(OCc1nnc(-c2ccc([N+](=O)[O-])cc2)o1)C1CCN(C(=O)c2ccc(F)cc2)CC1 | 1.6% | 9.5% | -2.2% | 3.8% | i | -0.5%
CN(C)CCCN1c2ccccc2Sc2ccc(Cl)cc21 | ? | 20µM*! | 17.8µM*! | -9.2% | i | 4.2%
COc1cc(CNCCc2ccccc2)cc(Br)c1OCC(=O)Nc1ccccc1C | ? | / | -116.0% | -8.9% | 28.2µM* | 1.9%
CC1(C)CC2(C)OC2C2(C1)N=NC(=Nc1ccccc1)O2 (stereo unspecified) | 2.82µM* | -18.1% | -69.1% | / | 22.4µM* | /
COc1ccc(-n2nnnc2SCC(=O)Nc2nc3c(s2)CCCC3)cc1 | -2.8% | -36.5% | -36.4% | -15.2% | ? | 16.4µM*
O=C1C(NS(=O)(=O)c2cccs2)=C(N2CCN(c3cccc(Cl)c3)CC2)C(=O)c2ccccc21 | ? | -18.5% | -3.9% | ? | i | 20.6µM*
CS(=O)(=O)c1ccc(-c2sc3ccccc3c2C#CCCO)cc1 | 11.2µM* | ? | -32.8% | -3.6% | ? | 9.3%
Cc1ccc(S(=O)(=O)N2C[C@@H]3[C@H]4CC[C@H](C4)[C@@H]3[C@@H](C)[C@H]2c2ccco2)cc1 | ? | -9.8% | -2.7% | 15.4% | i | 20.6µM*
CCCC(C)C(=O)Nc1ccc(S(=O)(=O)Nc2nccs2)cc1 (stereo unspecified) | -14.4% | -21.0% | -10.5% | -0.6% | i | -1.2%
Nc1nonc1-c1nc2ccccc2n1Cc1c(Cl)cccc1Cl | 3.1% | 13.3% | -17.5% | 1.7% | ? | -5.5%
CCOc1ccc(S(=O)(=O)Nc2ccc3c(c2)c(C(C)=O)c(C)n3S(=O)(=O)c2ccc(OCC)cc2)cc1 | 11.2µM* | / | -11.8% | -3.1% | / | ?
Clc1ccc(OCCOCCNCc2ccccc2)cc1Cl | 11.2µM* | / | -64.3% | 0.0% | i | -22.6%
CCOCCCNC(=O)c1ccc(NC(=O)N2CCCCc3ccccc32)cc1 | -21.9% | 11.2% | -0.2% | -1.4% | i | 20.5%
Cc1ccc(NC(=O)Cn2c(=O)n(-c3ccccc3)c(=O)c3ccc(C(=O)NCc4ccc5c(c4)OCO5)cc32)c(C)c1 | -4.7% | -14.6% | -10.6% | -9.6% | ? | 7.31µM*
Cc1ccc(OCC(=O)Nc2cc(S(=O)(=O)N3CCOCC3)ccc2N2CCCC2)cc1 | 27.8% | -10.6% | -0.1% | 5.5% | i | 15.4%
O=C(Nc1ccc(Cl)c(C(F)(F)F)c1)C(Cc1ccccc1)NS(=O)(=O)c1cccc2nsnc12 (stereo unspecified) | -13.8% | -14.7% | -33.7% | 0.3% | ? | -10.3%
CCOc1ccc(-c2nc(-c3ccccc3)c(-c3ccccc3)[nH]2)cc1OCC | -5.4% | 5.7% | -20.3% | -3.7% | i | 4.1%
Oc1c(Br)cc(Br)cc1/C=N/Nc1ccc(Cl)nn1 | -5.1% | 2.82µM* | -17.8% | 1.1% | ? | 8.6%
CC(C)(C)OC(=O)N1CCC(c2c(C(=O)N3CCN(c4ccccn4)CC3)cnn2-c2cccc(F)c2)CC1 | 0.0% | / | 4.7% | -1.4% | / | ?
COCC(=O)OC1CCn2c1nc1c2C(=O)C(C)=C(NC(C)=O)C1=O (stereo unspecified) | ? | 10µM* | -87.4% | ? | / | ?
CCCCC[C@H](C)N1C[C@@H](COCc2ccccc2)Oc2cc(N3CC[C@@H](O)C3)ccc2S1(=O)=O | / | -0.8% | / | / | ? | /
Cc1oc(-c2ccccc2F)nc1CS(=O)(=O)CC(=O)NC(C)CCc1ccccc1 (stereo unspecified) | ? | -23.0% | -20.3% | -0.4% | i | ?
COc1cc(OC)c(C(=O)OC(C)C(=O)Nc2cccc(C(F)(F)F)c2)cc1OC (stereo unspecified) | ? | -8.1% | -3.6% | 0.2% | i | -25.5%
CCOC(=O)c1c(C)oc2nc(C)nc(N(C)Cc3ccccc3)c12 | -23.6% | ? | -17.5% | 7.3% | i | 13µM*
O=C(Nc1ccc(N2CCN(C(=O)c3cccs3)CC2)c(Cl)c1)c1cccnc1 | -8.5% | 22.4µM* | -20.9% | 0.1% | i | ?
SMILES | TGFb SMAD3 inh | ATXN2 expr inh | HepG2 viability | A549 viability | ATXN viability | Nrf2 inh
O=C(/C=C/c1ccnc2ccccc12)c1cccs1 | ? | -92.7% | 5.62µM* | -8.3% | ? | ?
O=C(NCC1CCCO1)c1cccc(NS(=O)(=O)c2ccccc2)c1 (stereo unspecified) | -17.9% | 8.6% | 7.0% | -2.6% | ? | 0.3%
CCOC(=O)N1CCN(Cc2nc3cc([N+](=O)[O-])ccc3n2C(C)C)CC1 | -5.5% | -14.9% | -4.5% | -2.5% | i | -25.5%
CC(=O)c1ccc(N2C(=O)N(Cc3cccc(C(F)(F)F)c3)c3ccccc3S2(=O)=O)cc1 | ? | -2.5% | -9.0% | -0.7% | i | /
COc1ccc(-c2nc(C)c(CCNS(=O)(=O)c3cc(C)c(C)cc3C)s2)cc1 | 11.2µM* | ? | -25.4% | -2.6% | ? | /
CC(=O)c1cccc(NC(=O)c2ccc3c(=O)n4c(nc3c2)CCCCC4)c1 | -25.4% | 19.4% | -24.1% | 0.8% | i | 4.2%
COc1cc(C2C(C#N)=C(N)N(Nc3ccccc3)C3=C2C(=O)CC(C)(C)C3)ccc1OCc1cccc(F)c1 (stereo unspecified) | ? | -3.7% | 1.2% | ? | i | ?
CCN(C(=O)Cc1c(C(=O)O)n(CC)c2ccccc12)c1cccc(C(F)(F)F)c1 | 4.3% | / | -2.1% | 8.2% | i | ?
CC(=O)N1CCc2c(sc3c2c(=O)n(Cc2ccccc2)c(=O)n3Cc2ccc(C)cc2)C1 | ? | -0.4% | -9.5% | 0.8% | i | 2.8%
Cc1noc(C)c1CCC(=O)Nc1cc(C(=O)O)ccc1Cl | 3.6% | / | -21.1% | / | i | /
Cc1ccc([N+](=O)[O-])cc1NC(=O)CN(C)CCOc1ccccc1 | -14.4% | -34.6% | -18.6% | -4.5% | i | ?
CCOC(=O)C1=CCC(c2ccccc2C)N(S(=O)(=O)c2ccc(C)cc2)C1 (stereo unspecified) | ? | -13.0% | -20.3% | / | i | /
Cc1nn(-c2ccc(F)cc2)c(Cl)c1C(=O)OC(C)C(=O)N(C)C1CCCCC1 (stereo unspecified) | ? | / | -37.6% | -7.1% | i | 18.4µM*
